{"source": "paper PMC4053984", "about": "“DNA binding specificities of the long zinc-finger recombination protein PRDM9”", "data": [{"target": "PRDM9Cst (Mus musculus (CAST/EiJ))", "sequence (chain, as listed by the source)": "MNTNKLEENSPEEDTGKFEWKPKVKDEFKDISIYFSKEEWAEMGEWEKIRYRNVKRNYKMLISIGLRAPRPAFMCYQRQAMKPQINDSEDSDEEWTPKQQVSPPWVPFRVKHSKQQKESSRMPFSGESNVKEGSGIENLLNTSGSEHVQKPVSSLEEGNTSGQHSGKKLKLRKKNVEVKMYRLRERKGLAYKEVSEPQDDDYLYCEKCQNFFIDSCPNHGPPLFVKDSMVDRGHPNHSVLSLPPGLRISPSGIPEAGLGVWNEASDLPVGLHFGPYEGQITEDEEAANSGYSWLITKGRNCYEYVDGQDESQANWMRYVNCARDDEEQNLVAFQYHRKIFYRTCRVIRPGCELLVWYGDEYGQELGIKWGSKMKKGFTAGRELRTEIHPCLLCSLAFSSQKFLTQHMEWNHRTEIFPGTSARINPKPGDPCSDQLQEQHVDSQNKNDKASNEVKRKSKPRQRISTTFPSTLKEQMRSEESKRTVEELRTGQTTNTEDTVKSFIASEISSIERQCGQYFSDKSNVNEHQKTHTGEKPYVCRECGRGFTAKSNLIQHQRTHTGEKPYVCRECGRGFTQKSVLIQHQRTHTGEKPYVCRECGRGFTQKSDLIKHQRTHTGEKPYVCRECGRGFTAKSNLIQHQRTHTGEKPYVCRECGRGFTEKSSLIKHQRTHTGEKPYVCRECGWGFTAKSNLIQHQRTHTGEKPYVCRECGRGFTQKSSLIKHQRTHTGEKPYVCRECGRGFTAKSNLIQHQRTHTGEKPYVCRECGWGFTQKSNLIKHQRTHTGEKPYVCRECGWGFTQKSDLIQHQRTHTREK", "assay": "competition EMSA; competition against biotin-labeled 75-bp Hlx1 B6 oligo; 10 mM Tris pH 7.5, 50 mM KCl, 1 mM DTT, 50 ng/ul poly(dI/dC), 0.05% NP-40, crude E. coli extract 3 ul in 20 ul; 1 h with unlabeled competitor, then 4 h with biotin-labeled 75-bp Hlx1; temperature not stated; high values mean tight binding", "settings": "tags: N-terminal His tag (pBAD/HisB); dsDNA, one strand shown", "values": [{"sequence": "ATAGTGTGCAGACTTGGACCCGGCCCTTTCTTT", "binding signal": "-0.5 Bmut (0 = wild type, -1 = scrambled)"}, {"sequence": "ATAGTGTGCAGACCTGGACCCTGCCCTTTCTTT", "binding signal": "0 Bmut (0 = wild type, -1 = scrambled)"}, {"sequence": "ATAGTGTGCAGACTTGGACCCTGCCCGTTCTTT", "binding signal": "0.1 Bmut (0 = wild type, -1 = scrambled)"}, {"sequence": "ATAGTGTGCAGTCTTGGACCCTGCCCTTTCTTT", "binding signal": "-0.2 Bmut (0 = wild type, -1 = scrambled)"}, {"sequence": "ATAGTGTGCAGACTTGGACCCTGCCCTTTCTTT", "binding signal": "0 Bmut (0 = wild type, -1 = scrambled)"}, {"sequence": "ATAGTGTGCAGACTTGGACTCTGCCCTTTCTTT", "binding signal": "0.01 Bmut (0 = wild type, -1 = scrambled)"}, {"sequence": "ATAGTGCGCAGACTTGGACCCTGCCCTTTCTTT", "binding signal": "-0.2 Bmut (0 = wild type, -1 = scrambled)"}, {"sequence": "ATAGTGTGCAGACTTGAACCCTGCCCTTTCTTT", "binding signal": "0.2 Bmut (0 = wild type, -1 = scrambled)"}, {"sequence": "ATAGAGTGCAGACTTGGACCCTGCCCTTTCTTT", "binding signal": "0 Bmut (0 = wild type, -1 = scrambled)"}, {"sequence": "ATAGTGAGCAGACTTGGACCCTGCCCTTTCTTT", "binding signal": "-0.3 Bmut (0 = wild type, -1 = scrambled)"}, {"sequence": "ATAGTGTGTAGACTTGGACCCTGCCCTTTCTTT", "binding signal": "0 Bmut (0 = wild type, -1 = scrambled)"}, {"sequence": "ACAGTGTGCAGACTTGGACCCTGCCCTTTCTTT", "binding signal": "-0.1 Bmut (0 = wild type, -1 = scrambled)"}, {"sequence": "ATAGTGTCCAGACTTGGACCCTGCCCTTTCTTT", "binding signal": "-0.1 Bmut (0 = wild type, -1 = scrambled)"}, {"sequence": "ATAGTGTGCAGACTTGGACCCTGCCCTTTCTAT", "binding signal": "0.15 Bmut (0 = wild type, -1 = scrambled)"}, {"sequence": "ATAGTGTGCAGACTTGGACCCTGCGCTTTCTTT", "binding signal": "-0.4 Bmut (0 = wild type, -1 = scrambled)"}, {"sequence": "ATAGTGTGCAGACTTGGACCCTGCCCTTTCTTC", "binding signal": "0.14 Bmut (0 = wild type, -1 = scrambled)"}, {"sequence": "ATAGTGTGCAGACTTTGACCCTGCCCTTTCTTT", "binding signal": "0 Bmut (0 = wild type, -1 = scrambled)"}, {"sequence": "ATAGTATGCAGACTTGGACCCTGCCCTTTCTTT", "binding signal": "0 Bmut (0 = wild type, -1 = scrambled)"}, {"sequence": "ATAGTTTGCAGACTTGGACCCTGCCCTTTCTTT", "binding signal": "-0.3 Bmut (0 = wild type, -1 = scrambled)"}, {"sequence": "ATAGTGTGCAGACTTGCACCCTGCCCTTTCTTT", "binding signal": "-0.2 Bmut (0 = wild type, -1 = scrambled)"}, {"sequence": "ATAGTGTGGAGACTTGGACCCTGCCCTTTCTTT", "binding signal": "0.1 Bmut (0 = wild type, -1 = scrambled)"}, {"sequence": "ATAGTGTGCAGACTTGTACCCTGCCCTTTCTTT", "binding signal": "-0.8 Bmut (0 = wild type, -1 = scrambled)"}, {"sequence": "TTAGTGTGCAGACTTGGACCCTGCCCTTTCTTT", "binding signal": "0 Bmut (0 = wild type, -1 = scrambled)"}, {"sequence": "ATAGTGTGCAGACTTGGACCCTGCCATTTCTTT", "binding signal": "-0.1 Bmut (0 = wild type, -1 = scrambled)"}, {"sequence": "ATAGTGTGCAGACGTGGACCCTGCCCTTTCTTT", "binding signal": "-0.4 Bmut (0 = wild type, -1 = scrambled)"}, {"sequence": "GTAGTGTGCAGACTTGGACCCTGCCCTTTCTTT", "binding signal": "0 Bmut (0 = wild type, -1 = scrambled)"}, {"sequence": "ATAGTGTGCAGACTTGGACCCTCCCCTTTCTTT", "binding signal": "-0.1 Bmut (0 = wild type, -1 = scrambled)"}, {"sequence": "CTAGTGTGCAGACTTGGACCCTGCCCTTTCTTT", "binding signal": "-0.1 Bmut (0 = wild type, -1 = scrambled)"}, {"sequence": "ATAGTGTGCAGACTTGGACCCTACCCTTTCTTT", "binding signal": "0.1 Bmut (0 = wild type, -1 = scrambled)"}, {"sequence": "ATAGTGTGCTGACTTGGACCCTGCCCTTTCTTT", "binding signal": "-0.4 Bmut (0 = wild type, -1 = scrambled)"}, {"sequence": "ATAGTGTTCAGACTTGGACCCTGCCCTTTCTTT", "binding signal": "-0.4 Bmut (0 = wild type, -1 = scrambled)"}]}]}
